Measured values reported in PubChem BioAssay (EPA / NIEHS).
The source made the active and inactive calls. The calls were made as follows: active = hit-call score of the fitted dose curve at least 0.9, where 1 is the maximum; inactive = score below 0.9.

Assays:
[1] = ATG_GLI_CIS: Attagene CIS-FACTORIAL HepG2 Assay for human Zinc Finger Protein GLI1 (AID 2282945); conditions: HepG2, Attagene cis-factorial reporter mRNA, GLI element; actives raise or lower the signal
Summary of the method: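 Bidirectional curve fits relative to DMSO, using reporter mRNA levels from RT-PCR plus capillary electrophoresis. Cells were HepG2 transiently carrying cis-regulated reporter constructs, harvested 24 h after dosing.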

[2] = target: Bile acid receptor (Homo sapiens) (UniProt Q96RI1); test: ATG_IR1_CIS: Attagene CIS-FACTORIAL HepG2 Assay for human Nuclear Receptor Subfamily 1 Group H Member 4 (NR1H4), IR1 submotif (AID 2282946); conditions: IR1 reporter transcription, actives raise or lower the signal
Bile acid receptor (Homo sapiens), sequence (Q96RI1 whole entry, looked up): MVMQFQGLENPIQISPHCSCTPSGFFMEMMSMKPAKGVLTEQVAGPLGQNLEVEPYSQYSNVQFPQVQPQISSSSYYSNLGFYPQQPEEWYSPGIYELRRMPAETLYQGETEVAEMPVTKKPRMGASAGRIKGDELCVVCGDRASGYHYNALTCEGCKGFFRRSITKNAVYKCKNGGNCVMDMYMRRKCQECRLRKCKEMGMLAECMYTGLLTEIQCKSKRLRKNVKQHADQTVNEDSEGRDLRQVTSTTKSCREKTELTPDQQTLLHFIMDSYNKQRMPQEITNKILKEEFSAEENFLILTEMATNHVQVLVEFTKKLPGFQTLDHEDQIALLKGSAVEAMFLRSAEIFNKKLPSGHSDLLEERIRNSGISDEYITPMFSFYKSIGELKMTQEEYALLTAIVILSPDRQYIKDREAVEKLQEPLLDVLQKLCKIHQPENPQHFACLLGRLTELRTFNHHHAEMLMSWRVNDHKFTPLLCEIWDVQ
Summary of the method: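 HepG2 cells transiently transfected with multiplexed cis-element reporter units read endogenous transcription factor activity. After 24 h compound exposure, reporter mRNA was quantified by RT-PCR, fluorescent labelling, HpaI digestion and capillary electrophoresis; bidirectional fitting versus DMSO baseline.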

[3] = ATG_GRE_CIS: Attagene CIS-FACTORIAL HepG2 Assay for human Glucocorticoid Response Elements (GRE) (AID 2282947); conditions: HepG2 GRE cis-reporter, Attagene multiplex mRNA; actives raise or lower the signal
Summary of the method: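 Multiplexed cis-reporter mRNA induction, HepG2, 24 h post-dose. RT-PCR, FAM-labelled, HpaI-digested amplicons by CE. Bidirectional fit vs DMSO.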

[4] = ATG_ISRE_CIS: Attagene CIS-FACTORIAL HepG2 Assay for human Interferon Regulatory Factor 1 (IRF1) binding to an Interferon-Stimulated Response Element (ISRE) (AID 2282948); conditions: HepG2 ISRE cis-reporter (Attagene), mRNA transcription readout; actives raise or lower the signal
Summary of the method: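 Multiplexed mRNA reporter readout in human liver HepG2 cells: cis-element-driven reporters transfected, compound added for 24 h, transcripts amplified, fluorescently labelled and sized by capillary electrophoresis; curve fitting bidirectional against DMSO.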

[5] = ATG_M_32_CIS: Attagene CIS-FACTORIAL HepG2 Assay for M32 Transcription Factor (Internal Marker) (AID 2282949); conditions: HepG2 Attagene cis-factorial M32 reporter, mRNA; actives raise or lower the signal;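 also: background control marker of the multiplexed CIS panel rather than a real target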
Summary of the method: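 Using DMSO as baseline, bidirectional curve fits were applied to reporter mRNA signals. These came from transiently transfected HepG2 cells exposed for 24 h, with RNA analysed by RT-PCR, FAM primer extension, HpaI digestion and CE.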

[6] = ATG_M_06_CIS: Attagene CIS-FACTORIAL HepG2 Assay for M06 Transcription Factor (Internal Marker) (AID 2282950); conditions: HepG2 Attagene CIS-FACTORIAL M06 internal marker reporter; actives raise or lower the signal
Summary of the method: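 Read-out is fluorescence of labelled reporter cDNA fragments resolved by capillary electrophoresis after RT-PCR. Cells: HepG2 carrying transfected cis-promoter reporter units, treated 24 h. Gain or loss of signal fitted relative to DMSO.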

[7] = target: Hypoxia-inducible factor 1-alpha (Homo sapiens) (UniProt Q16665); test: ATG_HIF1a_CIS: Attagene CIS-FACTORIAL HepG2 Assay for human Hypoxia Inducible Factor 1 (HIF1A) (AID 2282951); conditions: HepG2 Attagene cis-factorial HIF1a reporter transcription; actives raise or lower the signal
Hypoxia-inducible factor 1-alpha (Homo sapiens), sequence (Q16665 whole entry, looked up): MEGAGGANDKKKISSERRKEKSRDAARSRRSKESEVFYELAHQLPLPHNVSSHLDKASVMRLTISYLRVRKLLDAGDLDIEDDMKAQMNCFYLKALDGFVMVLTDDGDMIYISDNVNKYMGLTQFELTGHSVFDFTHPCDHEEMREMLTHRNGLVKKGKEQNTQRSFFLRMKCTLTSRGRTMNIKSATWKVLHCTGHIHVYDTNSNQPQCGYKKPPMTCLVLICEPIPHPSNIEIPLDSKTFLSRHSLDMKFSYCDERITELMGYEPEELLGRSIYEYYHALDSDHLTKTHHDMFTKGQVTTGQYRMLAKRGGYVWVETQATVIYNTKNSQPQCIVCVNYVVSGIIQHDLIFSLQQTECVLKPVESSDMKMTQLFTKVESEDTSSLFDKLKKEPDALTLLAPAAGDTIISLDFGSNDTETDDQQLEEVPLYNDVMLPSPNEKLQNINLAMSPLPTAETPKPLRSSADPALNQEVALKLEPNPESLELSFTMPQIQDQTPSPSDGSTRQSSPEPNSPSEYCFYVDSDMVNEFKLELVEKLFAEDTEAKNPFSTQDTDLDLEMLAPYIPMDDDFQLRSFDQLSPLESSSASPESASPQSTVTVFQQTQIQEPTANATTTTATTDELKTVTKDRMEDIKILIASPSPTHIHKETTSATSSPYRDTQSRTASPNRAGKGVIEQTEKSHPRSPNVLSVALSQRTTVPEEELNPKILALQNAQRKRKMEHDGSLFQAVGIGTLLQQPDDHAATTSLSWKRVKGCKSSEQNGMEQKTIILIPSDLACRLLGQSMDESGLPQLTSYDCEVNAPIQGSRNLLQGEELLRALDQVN
Summary of the method: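 Activity is fitted in both directions relative to DMSO. Reporter transcripts are read by RT-PCR, fluorescent primer extension and capillary electrophoresis after 24 h chemical treatment. The cells are HepG2 carrying transiently transfected cis-element-driven reporter units responding to endogenous factors.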

[8] = target: Hepatocyte nuclear factor 6 (Homo sapiens) (UniProt Q9UBC0); test: ATG_HNF6_CIS: Attagene CIS-FACTORIAL HepG2 Assay for human Hepatocyte Nuclear Factor 6 (HNF6) (AID 2282952); conditions: HepG2 Attagene cis-factorial HNF6 reporter transcription; actives raise or lower the signal
Hepatocyte nuclear factor 6 (Homo sapiens), sequence (Q9UBC0 whole entry, looked up, the tested form may be a part): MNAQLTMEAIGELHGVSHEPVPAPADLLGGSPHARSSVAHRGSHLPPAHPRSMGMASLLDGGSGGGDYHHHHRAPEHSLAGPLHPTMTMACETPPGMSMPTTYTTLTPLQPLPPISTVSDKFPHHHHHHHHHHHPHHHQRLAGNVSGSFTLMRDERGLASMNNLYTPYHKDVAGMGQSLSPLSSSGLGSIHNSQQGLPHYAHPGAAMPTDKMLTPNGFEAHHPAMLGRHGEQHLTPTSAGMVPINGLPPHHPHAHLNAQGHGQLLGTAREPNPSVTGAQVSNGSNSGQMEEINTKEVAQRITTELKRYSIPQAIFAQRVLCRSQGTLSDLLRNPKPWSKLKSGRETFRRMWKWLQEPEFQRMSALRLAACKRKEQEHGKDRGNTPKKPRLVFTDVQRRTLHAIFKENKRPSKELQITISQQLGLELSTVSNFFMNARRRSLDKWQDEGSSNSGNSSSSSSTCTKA
Summary of the method: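 Twenty-four-hour chemical treatment of reporter-transfected HepG2 cells precedes RNA isolation, DNase-treated reverse transcription and PCR of reporter sequences. Labelled fragments are sized by capillary electrophoresis and fitted bidirectionally versus DMSO.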

[9] = target: Heat shock factor protein 1 (Homo sapiens) (UniProt Q00613); test: ATG_HSE_CIS: Attagene CIS-FACTORIAL HepG2 Assay for human Heat Shock Transcription Factor 1 (HSE) (AID 2282953); conditions: HepG2 HSE cis-reporter, Attagene RNA transcription; actives raise or lower the signal
Heat shock factor protein 1 (Homo sapiens), sequence (Q00613 whole entry, looked up): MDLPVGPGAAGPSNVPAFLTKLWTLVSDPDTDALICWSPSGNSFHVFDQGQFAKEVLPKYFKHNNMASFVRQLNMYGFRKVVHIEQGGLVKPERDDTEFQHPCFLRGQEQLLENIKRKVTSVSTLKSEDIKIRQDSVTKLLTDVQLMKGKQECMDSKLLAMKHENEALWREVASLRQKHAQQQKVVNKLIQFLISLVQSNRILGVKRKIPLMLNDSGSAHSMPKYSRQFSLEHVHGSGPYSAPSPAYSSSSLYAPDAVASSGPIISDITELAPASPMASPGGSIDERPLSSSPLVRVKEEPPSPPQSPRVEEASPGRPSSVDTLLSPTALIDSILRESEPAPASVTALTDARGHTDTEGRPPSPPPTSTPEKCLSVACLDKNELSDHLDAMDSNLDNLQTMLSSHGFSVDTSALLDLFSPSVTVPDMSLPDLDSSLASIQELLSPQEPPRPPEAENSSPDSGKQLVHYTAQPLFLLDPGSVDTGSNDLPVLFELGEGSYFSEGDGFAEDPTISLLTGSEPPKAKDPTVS
Summary of the method: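 HepG2, transient MRTU transfection, cis-promoter reporters (endogenous TF activity). 24 h compound. RNA → oligo(dT) RT → PCR → 6-FAM primer extension → HpaI cut → CE. Bidirectional fit vs DMSO.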

[10] = ATG_MRE_CIS: Attagene CIS-FACTORIAL HepG2 Assay for human Metal Responsive Element (MRE) (AID 2282954); conditions: HepG2 MRE cis-reporter transcription, Attagene multiplex; actives raise or lower the signal
Summary of the method: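 Multiplexed cis-reporter assay in human HepG2 liver cells, 24 h incubation with test chemical. Reporter transcripts measured by RT-PCR and capillary electrophoresis; values from bidirectional curve fitting versus DMSO.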

Measured: AC50

N#Cc1ccccc1O
inactive: all assays above

O=C(Cl)C(F)(F)C(F)(F)C(F)(F)C(F)(F)C(F)(F)C(F)(F)C(F)(F)F
inactive: all assays above

F[Si-2](F)(F)(F)(F)F
inactive: all assays above

FC(F)(F)C(F)(F)C(F)(F)C(F)(F)C(F)(F)C(F)(F)C(F)(F)CCI
inactive: all assays above

CC(C)CCCC(C)CCO (configuration not stated)
inactive: all assays above

CC(C)=CCCC(C)O (configuration not stated)
inactive: all assays above

OCCCc1cccnc1
inactive: all assays above

O=C(O)C(F)(F)C(F)(F)C(F)(F)C(=O)O
inactive: all assays above

CC(C)(C)C(=O)C1C(=O)c2ccccc2C1=O
active: [7] 158 µM
inactive: all other assays above

CCN(CC)c1ccc2c(c1)Oc1cc(N(CC)CC)ccc1C21OC(=O)c2ccccc21
active: [4] 55.3 µM
inactive: all other assays above

CN(C(=O)C(F)(F)C(F)(F)C(F)(F)F)[Si](C)(C)C
inactive: all assays above

CCC(=O)OC(C)c1ccccc1 (configuration not stated)
inactive: all assays above

O=C(Cl)c1ccc(Cl)cc1Cl
active: [9] 163 µM
inactive: all other assays above

CC(C)(C)c1cc(Cc2cc(C(C)(C)C)c(O)c(C(C)(C)C)c2)cc(C(C)(C)C)c1O
inactive: all assays above

CC1=CCC2C(=O)OC(=O)C2C1 (configuration not stated)
inactive: all assays above

CC(C)OC=O
not listed: [4]
inactive: all other assays above

Oc1ccc2c(c1)CCC2
inactive: all assays above

CCCCCCCCCc1ccc(OCCO)cc1
active: [1] 21.4 µM | [3] 19.2 µM | [4] 18.7 µM | [5] 21.7 µM | [7] 13.3 µM | [9] 16.8 µM | [10] 13.3 µM
inactive: [2] | [6] | [8]

CCCCC(CC)COC(=O)c1ccc(N(C)C)cc1 (configuration not stated)
inactive: all assays above

CO[Si](CCCOCC1CO1)(OC)OC (configuration not stated)
inactive: all assays above

OCC(F)(F)C(F)(F)C(F)(F)CO
not listed: [4]
inactive: all other assays above

CCN(CC)c1ccc(C=O)c(O)c1
active: [10] 52.2 µM
not listed: [4]
inactive: all other assays above
